In PubChem BioAssay (EPA / NIEHS):
Some structures have more than one record in an assay (separate samples or runs), and their calls can disagree. Active and inactive are the calls of the source. The calls were made as follows: active = hit-call score of the fitted dose curve at least 0.9, where 1 is the maximum; inactive = score below 0.9.

Assay: CCTE_Shafer_MEA_acute_burst_percentage_mean: CCTE's Neural Acute Assay for Percentage of Spikes in a Burst, Shafer Lab (AID 2284017);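 as to AC50: curve fitted for loss of signal so potency reflects decreased burst percentage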
Summary of the method: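 Well-level mean burst percentage from a 40-min recording after compound (0.03-40 uM) expressed as percent change from a 40-min baseline at 37C. Cultures: primary rat cortical neurons on MEA, dosed on DIV 13 or 15; fitted downward relative to DMSO.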

Compound | outcome | AC50
CC[C@H]1OC(=O)[C@H](C)[C@@H](O[C@H]2C[C@@](C)(OC)[C@@H](O)[C@H](C)O2)[C@H](C)[C@@H](O[C@@H]2O[C@H](C)C[C@H](N(C)C)[C@H]2O)[C@](C)(O)C[C@@H](C)C(=O)[C@H](C)[C@@H](O)[C@]1(C)O | inactive | 
Cn1c(=O)c2c(ncn2C)n(C)c1=O | inactive | 
CC[C@H]1CC[C@H](NCc2cc3c(cc2OC)[C@H]2C[C@H]2C(=O)N3C)[C@H](c2ccccc2)N1 |  | 30.9 µM (active)
COc1cccc(-c2ccc(/C=C\CN3CCCCCC3)cc2Cl)c1 |  | 1.34 µM (active)
COc1ccc2sc(C(=O)Nc3nnn[nH]3)c(OC(C)C)c2c1 | inactive | 
O=C(O)CCN(C1(C(=O)NO)CCCC1)S(=O)(=O)c1ccc(Oc2ccc(F)cc2)cc1 | inactive | 
CCCCCCCCCCCCc1ccccc1 | inactive | 
CC(C)=CCCC(C)=CC=O | inactive | 
CCCCC(CC)COC(=O)CCCCCCCCC(=O)OCC(CC)CCCC (stereo not drawn) | inactive | 
On1ccccc1=S | inactive | 
Cn1cnc([N+](=O)[O-])c1Sc1ncnc2nc[nH]c12 | inactive | 
O=P(OC(CCl)CCl)(OC(CCl)CCl)OC(CCl)CCl | inactive | 23.1 µM (active)
